Data: PubChem BioAssay (EPA / NIEHS)
Inconclusive results are not listed. Calls of active or inactive are those of the source. The calls were made as follows: active = hit-call score of the fitted dose curve at least 0.9, where 1 is the maximum; inconclusive = response in the unintended direction; inactive = score below 0.9.

How the values were obtained:
[1] = TOX21_p53_BLA_p2_viability: Viability Assessment in the Tox21 HCT-116 p53 Agonism Beta-lactamase Assay, Phase 2 (AID 2283591);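 also: compound exposure lasted 16 h at 37 °C; actives lower the ATP signal meaning cytotoxicity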
Summary of the method: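 HCT-116 p53-bla cells (4000/well) rested 5 h at 37C, then received compounds in DMSO (217-fold dilution) for 16 h at 37C, 5% CO2. After the CCF4 read, CellTiter-Glo was added; ATP luminescence was read after 30 min at room temperature.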

[2] = target: Cellular tumor antigen p53 (Homo sapiens) (UniProt P04637); experiment: TOX21_p53_BLA_p3_ratio: Tox21 HCT-116 p53 Agonism Beta-lactamase Assay, Ratio, Phase 3 (AID 2283596)
Summary of the method: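 HCT116 p53-bla cells (4000/well) given compound in DMSO (217-fold dilution) after 5 h, incubated 16 h at 37C. CCF4-AM substrate 2 h at room temperature; 460/530 nm emission ratio, gain fitted against DMSO.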

[3] = target: Cellular tumor antigen p53 (Homo sapiens) (UniProt P04637); experiment: TOX21_p53_BLA_p4_ratio: Tox21 HCT-116 p53 Agonism Beta-lactamase Assay, Ratio, Phase 4 (AID 2283601)
Summary of the method: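 HCT116 cells carrying an inducible beta-lactamase reporter were plated at 4000 cells/well, rested 5 h, then exposed to compounds in DMSO (217-fold dilution) for 16 h at 37C. CCF4-AM substrate was loaded 2 h at room temperature; 460/530 nm emission ratio scored gain-of-signal versus DMSO.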

[4] = TOX21_p53_BLA_p4_viability: Viability Assessment in the Tox21 HCT-116 p53 Agonism Beta-lactamase Assay, Phase 4 (AID 2283597);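 also: hits lower the luminescence signal meaning cytotoxicity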
Summary of the method: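 Cells plated, 5 h pre-incubation; DMSO compounds pinned (217-fold dilution); 16 h, 37C/5% CO2; CCF4-AM 2 h RT; CellTiter-Glo 30 min RT; luminescence read.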

[5] = target: Cellular tumor antigen p53 (Homo sapiens) (UniProt P04637); experiment: TOX21_p53_BLA_p5_ratio: Tox21 HCT-116 p53 Agonism Beta-lactamase Assay, Ratio, Phase 5 (AID 2283599)
Summary of the method: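 HCT-116 cells carrying a p53-inducible beta-lactamase reporter were seeded at 4000 cells/well and dosed after 5 h with compound in DMSO (217-fold dilution). After 16 h at 37C, CCF4-AM substrate was added for 2 h, and the 460/530 nm emission ratio was scored as gain-of-signal versus DMSO.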

[6] = TOX21_p53_BLA_p5_viability: Viability Assessment in the Tox21 HCT-116 p53 Agonism Beta-lactamase Assay, Phase 5 (AID 2283600)
Summary of the method: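 4000 cells/well; 5 h pre-incubation; DMSO compounds pin-transferred, 217-fold dilution; 16 h, 37C/5% CO2; CCF4-AM 2 h RT; CellTiter-Glo 30 min RT; luminescence.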

[7] = target: Estrogen receptor (Homo sapiens) (UniProt P03372); experiment: CCTE_Deisenroth_AIME_96WELL_LUC_Active: CCTE's 96-well Estrogen Receptor Transactivation Assay with AIME metabolic competence (ERTA luciferase; metabolism positive), Deisenroth Lab (AID 2284023)
Summary of the method: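 Chemicals pre-incubated 2 h with alginate-immobilized phenobarbital/beta-naphthoflavone-induced male Sprague Dawley rat liver S9, then medium transferred to VM7Luc4E2 cells for 24 h luciferase read-out. 10-point series 0.002 - 200 uM; fitted relative to 17beta-estradiol.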

[8] = target: Estrogen receptor (Homo sapiens) (UniProt P03372); experiment: CCTE_Deisenroth_AIME_96WELL_LUC_Inactive: CCTE's 96-well Estrogen Receptor Transactivation Assay without AIME metabolic competence (ERTA luciferase; metabolism negative), Deisenroth Lab (AID 2284025)
Summary of the method: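 VM7Luc4E2 breast cells, luciferase read 24 h after dosing with medium pre-incubated 2 h on alginate-water lids (metabolism negative). 10-point series 0.002–200 uM, single technical replicate, n≥4; fit relative to 17beta-estradiol.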

[9] = CCTE_Deisenroth_AIME_96WELL_CTox_Active: Cytotoxicity Assessment (CTOX) in CCTE's 96-well Estrogen Receptor Transactivation Assay with AIME metabolic competence (metabolism positive), Deisenroth Lab (AID 2284028)
Summary of the method: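 Chemicals (0.002–200 uM) were first incubated 2 h with alginate-immobilized phenobarbital/beta-naphthoflavone-induced male rat liver S9; conditioned medium then went onto VM7Luc4E2 cells for 24 h, with viability read by protease-substrate fluorescence, fitted bidirectionally.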

[10] = CCTE_Deisenroth_AIME_96WELL_CTox_Inactive: Cytotoxicity Assessment (CTOX) in CCTE's 96-well Estrogen Receptor Transactivation Assay without AIME metabolic competence (metabolism negative), Deisenroth Lab (AID 2284029)
Summary of the method: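 Chemicals (0.002 - 200 uM, 10 points) incubated 2 h with alginate-water microspheres (no S9), then medium moved onto VM7Luc4E2 cells for 24 h. Viability by protease-substrate cleavage to fluorescent probe; bidirectional fitting.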

Measured: AC50

Chain of Cellular tumor antigen p53 (Homo sapiens) (P04637 whole entry, looked up): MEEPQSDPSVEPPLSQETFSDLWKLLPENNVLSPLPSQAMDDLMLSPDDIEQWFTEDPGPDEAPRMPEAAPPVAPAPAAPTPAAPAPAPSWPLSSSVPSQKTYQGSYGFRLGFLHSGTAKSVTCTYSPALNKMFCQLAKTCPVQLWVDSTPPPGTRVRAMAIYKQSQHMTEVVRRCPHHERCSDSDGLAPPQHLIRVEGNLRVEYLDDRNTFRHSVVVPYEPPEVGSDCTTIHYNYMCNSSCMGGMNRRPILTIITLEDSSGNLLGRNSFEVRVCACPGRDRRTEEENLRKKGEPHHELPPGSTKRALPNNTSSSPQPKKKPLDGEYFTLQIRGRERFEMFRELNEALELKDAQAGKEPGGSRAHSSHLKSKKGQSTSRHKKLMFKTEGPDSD
Chain of Estrogen receptor (Homo sapiens) (P03372 whole entry, looked up): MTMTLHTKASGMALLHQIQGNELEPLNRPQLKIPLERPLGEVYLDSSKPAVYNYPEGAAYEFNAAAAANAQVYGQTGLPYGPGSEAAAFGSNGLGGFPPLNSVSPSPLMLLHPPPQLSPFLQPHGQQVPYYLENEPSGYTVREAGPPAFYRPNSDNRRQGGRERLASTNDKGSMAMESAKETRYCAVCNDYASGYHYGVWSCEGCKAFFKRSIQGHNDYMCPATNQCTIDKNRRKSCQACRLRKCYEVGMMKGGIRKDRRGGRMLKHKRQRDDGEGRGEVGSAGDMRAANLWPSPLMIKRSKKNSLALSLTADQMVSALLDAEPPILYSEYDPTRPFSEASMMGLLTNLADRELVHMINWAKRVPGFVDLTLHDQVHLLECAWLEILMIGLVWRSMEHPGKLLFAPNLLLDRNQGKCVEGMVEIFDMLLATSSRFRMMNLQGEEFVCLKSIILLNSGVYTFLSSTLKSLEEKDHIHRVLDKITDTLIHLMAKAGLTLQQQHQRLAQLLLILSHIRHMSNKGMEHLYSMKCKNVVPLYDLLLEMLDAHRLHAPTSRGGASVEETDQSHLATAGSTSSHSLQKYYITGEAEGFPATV

CCn1cc(C(=O)O)c(=O)c2cnc(N3CCNCC3)nc21
inactive: [1] | [2] | [3]

CCC1=C(C)CN(C(=O)NCCc2ccc(S(=O)(=O)NC(=O)NC3CCC(C)CC3)cc2)C1=O (stereo not given)
inactive: [1] | [4] | [5]

COc1cc2nc(N3CCN(C(=O)C4CCCO4)CC3)nc(N)c2cc1OC (stereo not given)
inactive: [1] | [4] | [5] | [6] | [3]

Cc1ccccc1C(N)=O
inactive: [1] | [2] | [6] | [3]

Cc1cscn1
inactive: [1] | [4]

CCC(C(=O)OCCOCCN(CC)CC)c1ccccc1 (stereo not given)
inactive: [1] | [2] | [5] | [3]

N[C@@H](C(=O)N[C@@H]1C(=O)N2C(C(=O)O)=C(CSc3cn[nH]n3)CS[C@H]12)c1ccc(O)cc1
inactive: [1] | [4] | [5] | [6]

COc1ccc2c(c1)c(CC(=O)OCC(=O)O)c(C)n2C(=O)c1ccc(Cl)cc1
inactive: [1] | [4]

CC(=O)Nc1c(I)cc(I)c(C(=O)O)c1I
inactive: [1] | [2] | [5] | [3]

CC(=O)C1CCCCC1=O (stereo not given)
inactive: [1] | [2] | [6]

CC(C)(Sc1cc(C(C)(C)C)c(O)c(C(C)(C)C)c1)Sc1cc(C(C)(C)C)c(O)c(C(C)(C)C)c1
inactive: [1] | [4] | [5] | [6]

Cc1c(N)cccc1[N+](=O)[O-]
inactive: [1] | [4] | [5] | [6]

CC[N+](C)(C)c1cccc(O)c1
inactive: [1] | [2] | [5] | [3]

CCC(Cc1c(I)cc(I)c(O)c1I)C(=O)O (stereo not given)
inactive: [1] | [4] | [5]

Cc1c(I)c(=O)n(-c2ccccc2)n1C
inactive: [1] | [2] | [5] | [6] | [3]

OCC1(CO)COCOC1
inactive: [1] | [2] | [5] | [6] | [3]

C1CCC2=NCCCN2CC1
inactive: [1] | [4] | [5] | [6]

O=C(O)COc1ccc2ccccc2c1
inactive: [1] | [2] | [5] | [6] | [3]

C[C@H](O)CN(C)C
inactive: [1] | [2] | [5] | [3]

CCCCCC
inactive: [1] | [2] | [5] | [3]

CCc1cnc(C(=O)O)c(C(=O)O)c1
inactive: [1] | [2] | [5] | [3]

CC(=C(CCO)SSCC1CCCO1)N(C=O)Cc1cnc(C)nc1N (stereo not given)
inactive: [1] | [4] | [5]

CC(=O)Nc1ccc(C)c(Cl)c1
inactive: [1] | [4] | [5] | [6]

O=C1OC(=O)C2CCCCC12 (stereo not given)
inactive: [1] | [4] | [5]

COc1c(O)cc2c(c1O)[C@@H]1O[C@H](CO)[C@@H](O)[C@H](O)[C@H]1OC2=O
inactive: [1] | [2] | [5] | [3]

O=CNNC=O
inactive: [1] | [2] | [5] | [3]

CC(NN)c1ccccc1 (stereo not given)
inactive: [1] | [2] | [6] | [3]

CC(C)CC=O
inactive: [1] | [4] | [5]

C(=C\c1ccccc1)/c1ccccc1
active: [7] 18 µM | [8] 44.6 µM
inactive: [1] | [2] | [6] | [9] | [10]

CC(C)CCCO
inactive: [1] | [2] | [3]

CC(C)=CC(=O)C=C(C)C
inactive: [1] | [4] | [5] | [6]

CC(=O)[C@@]1(O)CC[C@H]2[C@@H]3C[C@H](C)C4=CC(=O)CC[C@]4(C)[C@H]3CC[C@@]21C
inactive: [1] | [4] | [5]

CC(C)(c1cc(Br)c(OCC(Br)CBr)c(Br)c1)c1cc(Br)c(OCC(Br)CBr)c(Br)c1 (stereo not given)
inactive: [1] | [4] | [5]

CCN(CC)CCc1nc(-c2ccccc2)no1
inactive: [1] | [2] | [5] | [3]

CC(C(=O)O)c1ccc(/C=C2\CCCCC2=O)cc1 (stereo not given)
inactive: [1] | [2] | [6] | [3]

CN1CCCC(n2nc(Cc3ccc(Cl)cc3)c3ccccc3c2=O)CC1 (stereo not given)
inactive: [1] | [4]
